Experimental data taken from PubChem BioAssay (NCATS).
Results filed as inconclusive are left out. The source made the active and inactive calls. Calls follow the shape of the dose curve; as a rule, active = well fitted curve in the direction sought with a large enough effect; inconclusive = small, poorly fitted or top-dose-only effect, or another doubt; inactive = no such curve, though single readings can be large; an effect the other way counts as inactive or inconclusive.

What was measured:
HaCat = test: Cytotoxic Profiling of Annotated Libraries Using Quantitative High-Throughput Screening (AID 1296008); conditions: Five cell lines viability, CellTiter-Glo ATP luminescence, 48-72 h; max response: hits give low values; also: nearly all actives have a fitted effect of over 60% in size
Outline: (§1)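 Cytotoxicity was measured as CellTiter-Glo ATP luminescence, read after 10 min at room temperature. Compound treatment of the cells lasted 48 or 72 hr at 37 degrees Celsius in a qHTS format.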

KB-3-1 = test: as above; conditions: Five cell lines viability, CellTiter-Glo ATP luminescence, 48-72 h; max response: hits give low values
Outline: as §1

NIH3T3 = test: as above; conditions: Five cell lines viability, CellTiter-Glo ATP luminescence, 48-72 h; max response: hits give low values
Outline: as §1

C33A = test: Primary qHTS to identify gynecologic anti-cancer compounds using libraries of approved drugs and bioactive compounds (AID 1345084); conditions: Gynecologic cancer cell panel viability, ATPlite luminescence, 48 h; series mostly up to 57.5 µM; also: nearly all actives have a fitted effect of over 55% in size
Outline: (§2)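 48 h compound exposure at 37 C, 5% CO2; five-point qHTS. ATPlite luminescence readout of cell ATP.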

CAOV3 = test: as above; conditions: Gynecologic cancer cell panel viability, ATPlite luminescence, 48 h; series mostly up to 57.5 µM
Outline: as §2

CASKI = test: as above; conditions: Gynecologic cancer cell panel viability, ATPlite luminescence, 48 h; series mostly up to 57.5 µM
Outline: as §2

Es-2 = test: as above; conditions: Gynecologic cancer cell panel viability, ATPlite luminescence, 48 h; series mostly up to 57.5 µM
Outline: as §2

HeLa = test: as above; conditions: Gynecologic cancer cell panel viability, ATPlite luminescence, 48 h; series mostly up to 57.5 µM
Outline: as §2

Hek293T = test: as above; conditions: Gynecologic cancer cell panel viability, ATPlite luminescence, 48 h, control line for the selectivity index; series mostly up to 57.5 µM
Outline: as §2

JEG-3 = test: as above; conditions: Gynecologic cancer cell panel viability, ATPlite luminescence, 48 h; series mostly up to 57.5 µM
Outline: as §2

OV90 = test: as above; conditions: Gynecologic cancer cell panel viability, ATPlite luminescence, 48 h; series mostly up to 57.5 µM
Outline: as §2
% is scaled to controls: 0 for no effect and ±100 for the full control effect.

O=C(O)CC1CCC(c2ccc(-c3ccc4nc(C(=O)NCc5ccc(OC(F)(F)F)cc5)cn4c3)cc2)CC1 (centres undefined)
inactive: max response (HaCat) -3.96% | max response (KB-3-1) -0.0408% | max response (NIH3T3) -0.598% | Potency (C33A) | Potency (CAOV3) | Potency (CASKI) | Potency (Es-2) | Potency (HeLa) | Potency (Hek293T) | Potency (JEG-3) | Potency (OV90)

C=CC/C=C\C/C=C\CCCCCCCc1cccc(O)c1C(=O)O
inactive: max response (HaCat) 3.56% | max response (KB-3-1) 4.36% | max response (NIH3T3) -1.27% | Potency (C33A) | Potency (CAOV3) | Potency (CASKI) | Potency (Es-2) | Potency (HeLa) | Potency (Hek293T) | Potency (JEG-3) | Potency (OV90)

CC(=O)OC1C[C@]2(C)C(O)CC(C)=C[C@H](OC(=O)c3ccc(O)cc3)C2[C@]1(O)C(C)C (some centres undefined)
inactive: max response (HaCat) -0.241% | max response (KB-3-1) 4.36% | max response (NIH3T3) 3.62% | Potency (C33A) | Potency (CAOV3) | Potency (CASKI) | Potency (Es-2) | Potency (HeLa) | Potency (Hek293T) | Potency (JEG-3) | Potency (OV90)

COC(=O)C1=CO[C@@H](O[C@@H]2O[C@H](CO[C@@H]3O[C@H](COC(=O)/C=C/c4cc(OC)c(O)c(OC)c4)[C@@H](O)[C@H](O)[C@H]3O)[C@@H](O)[C@H](O)[C@H]2O)[C@@H]2C(CO)=CC[C@H]12
inactive: max response (HaCat) 4.35% | outcome (KB-3-1) | max response (NIH3T3) -2.41% | Potency (C33A) | Potency (CAOV3) | Potency (CASKI) | Potency (Es-2) | Potency (HeLa) | Potency (Hek293T) | Potency (JEG-3) | Potency (OV90)

N#C[C@@H]1C[C@H](F)CN1C(=O)CNC1[C@H]2CN(C(=O)c3ccc(F)cc3)C[C@@H]12 (some centres undefined)
inactive: max response (HaCat) -7.89% | max response (KB-3-1) 1.86% | max response (NIH3T3) -2.06% | Potency (C33A) | Potency (CAOV3) | Potency (CASKI) | Potency (Es-2) | Potency (HeLa) | Potency (Hek293T) | Potency (JEG-3) | Potency (OV90)

CC(C)=CC/C=C(\C)[C@H]1CC[C@]2(C)[C@@H]1[C@H](O)C[C@@H]1[C@@]3(C)CC[C@H](O)C(C)(C)[C@@H]3[C@@H](O[C@@H]3O[C@H](CO)[C@@H](O)[C@H](O)[C@H]3O)C[C@]12C
inactive: max response (HaCat) 4.08% | outcome (KB-3-1) | max response (NIH3T3) -21.6% | Potency (C33A) | Potency (CAOV3) | Potency (CASKI) | Potency (Es-2) | Potency (HeLa) | Potency (Hek293T) | Potency (JEG-3) | Potency (OV90)

OC[C@H]1O[C@@H](OC[C@H]2O[C@@H](OC/C=C/c3ccccc3)[C@H](O)[C@@H](O)[C@@H]2O)[C@@H](O)[C@@H]1O
inactive: max response (HaCat) -0.518% | outcome (KB-3-1) | max response (NIH3T3) 2.42% | Potency (C33A) | Potency (CAOV3) | Potency (CASKI) | Potency (Es-2) | Potency (HeLa) | Potency (Hek293T) | Potency (JEG-3) | Potency (OV90)

C[C@@H]1N[C@H]2N(C1=O)c1ccccc1[C@@]2(O)C[C@@H]1C(=O)N[C@@H](C)c2nc3ccccc3c(=O)n21
inactive: max response (HaCat) 1.5% | outcome (KB-3-1) | max response (NIH3T3) -0.438% | Potency (C33A) | Potency (CAOV3) | Potency (CASKI) | Potency (Es-2) | Potency (HeLa) | Potency (Hek293T) | Potency (JEG-3) | Potency (OV90)

CC(C)(F)C[C@@H](N[C@@H](c1ccc(-c2ccc(S(C)(=O)=O)cc2)cc1)C(F)(F)F)C(=O)NC1(C#N)CC1
inactive: max response (HaCat) -33% | outcome (KB-3-1) | max response (NIH3T3) -4.72% | Potency (C33A) | Potency (CAOV3) | Potency (CASKI) | Potency (Es-2) | Potency (HeLa) | Potency (Hek293T) | Potency (JEG-3) | Potency (OV90)

CC1=C2C[C@H]3O[C@@]3(C)CCC3O[C@@]3(C)C[C@@]2(O)OC1=O (some centres undefined)
inactive: max response (HaCat) -4.97% | outcome (KB-3-1) | max response (NIH3T3) 2.41% | Potency (C33A) | Potency (CAOV3) | Potency (CASKI) | Potency (Es-2) | Potency (HeLa) | Potency (Hek293T) | Potency (JEG-3) | Potency (OV90)

CC1(C)CC[C@]2(C(=O)O[C@@H]3O[C@H](CO)[C@@H](O)[C@H](O)[C@H]3O)CC[C@]3(C)C(=CCC4[C@@]5(C)C[C@@H](O)[C@H](O)C(C)(C)C5[C@H](O)C[C@]43C)[C@@H]2[C@@H]1O (some centres undefined)
inactive: max response (HaCat) 0.337% | outcome (KB-3-1) | max response (NIH3T3) -3.1% | Potency (C33A) | Potency (CAOV3) | Potency (CASKI) | Potency (Es-2) | Potency (HeLa) | Potency (Hek293T) | Potency (JEG-3) | Potency (OV90)

Cc1ccc(F)cc1C(=O)Nc1ccc(C(=O)N2Cc3cccn3Cc3ccccc32)c(Cl)c1
inactive: max response (HaCat) -26.5% | max response (KB-3-1) -16% | max response (NIH3T3) -21.1% | Potency (C33A) | Potency (CAOV3) | Potency (CASKI) | Potency (Es-2) | Potency (HeLa) | Potency (Hek293T) | Potency (JEG-3) | Potency (OV90)

C[C@@H]1O[C@@H](O[C@@H]2CO[C@@H](O[C@H]3CC[C@@]4(C)C(CC[C@]5(C)C4CC=C4[C@@H]6CC(C)(C)CC[C@]6(C(=O)O[C@@H]6O[C@H](CO)[C@@H](O)[C@H](O)[C@H]6O)CC[C@]45C)[C@]3(C)CO)[C@H](O)[C@H]2O[C@@H]2O[C@H](CO)[C@@H](O)[C@H](O)[C@H]2O)[C@H](O)[C@H](O)[C@H]1O (some centres undefined)
inactive: max response (HaCat) -0.513% | outcome (KB-3-1) | max response (NIH3T3) 2.94% | activity change, negative = cytotoxicity (C33A) 16.4% [at 11.6 µM] | activity change, negative = cytotoxicity (CAOV3) 15.5% [at 11.6 µM] | activity change, negative = cytotoxicity (CASKI) 3.56% [at 11.6 µM] | activity change, negative = cytotoxicity (Es-2) 19.8% [at 11.6 µM] | activity change, negative = cytotoxicity (HeLa) -1.12% [at 11.6 µM] | activity change, negative = cytotoxicity (Hek293T) -12.7% [at 11.6 µM] | activity change, negative = cytotoxicity (JEG-3) -4.12% [at 11.6 µM] | activity change, negative = cytotoxicity (OV90) -13.3% [at 11.6 µM]

CC1OC(OCC2OC(OC3CCC4(C)C(CCC5(C)C4CC=C4C6CC(C)(C)CCC6(C(=O)OC6OC(CO)C(O)C(O)C6O)CCC45C)C3(C)CO)C(O)C(O)C2O)C(O)C(O)C1O (centres undefined)
inactive: max response (HaCat) 2.13% | max response (KB-3-1) 9.22% | max response (NIH3T3) 0.258% | activity change, negative = cytotoxicity (C33A) 10.1% [at 11.6 µM] | activity change, negative = cytotoxicity (CAOV3) 17.5% [at 11.6 µM] | activity change, negative = cytotoxicity (CASKI) 14.8% [at 11.6 µM] | activity change, negative = cytotoxicity (Es-2) 0.0336% [at 11.6 µM] | activity change, negative = cytotoxicity (HeLa) -1.23% [at 11.6 µM] | activity change, negative = cytotoxicity (Hek293T) -5.88% [at 11.6 µM] | activity change, negative = cytotoxicity (JEG-3) -1.04% [at 11.6 µM] | activity change, negative = cytotoxicity (OV90) -5.44% [at 11.6 µM]
